21 compounds from PubChem BioAssay (NCI) can be followed below.

Assay [1] in a line: NCI Yeast Anticancer Drug Screen. Data for the rad50 strain (AID 155).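 Further: 0% = growth of vehicle-only cultures of the same strain.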 The note with it: S. cerevisiae rad50 strain growth inhibition; at 50.0 µM; stronger effect = higher value. Summed up:
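Genetically altered yeast (DNA repair pathway); compound treatment; growth inhibition vs vehicle ctrl.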

Assay [2] can be described thus: NCI Yeast Anticancer Drug Screen. Data for the mec2-1 strain (AID 157). The note with it: S. cerevisiae mec2-1 strain, at 50.0 µM, stronger effect = higher value. Put shortly: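 Growth inhibition is read against vehicle-treated controls after compound exposure of the mec2-1 yeast strain, which is defective in DNA damage repair or cell cycle control.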
The nature of assay [3]: NCI Yeast Anticancer Drug Screen. Data for the sgs1 mgt1 strain (AID 161).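 Further: 0% = growth of cultures given vehicle only.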 Conditions: S. cerevisiae sgs1 mgt1 strain, at 50.0 µM, stronger effect = higher value. Summed up: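 Compounds are added to genetically altered yeast, and growth is compared with cultures given vehicle alone to give percent inhibition.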
Assay [4] is described as follows: NCI Yeast Anticancer Drug Screen. Data for the cln2 rad14 strain (AID 165).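 Further: 0% = growth equal to vehicle treated cultures.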 Conditions: S. cerevisiae cln2 rad14 strain, at 50.0 µM, stronger effect = higher value. Put shortly: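 Growth inhibition, relative to vehicle-treated controls, is the read-out. The test organism is a yeast strain with defined genetic alterations, cln2 rad14.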
A short description of assay [5]: NCI Yeast Anticancer Drug Screen. Data for the bub3 strain (AID 167). Conditions: S. cerevisiae bub3 mutant strain, at 50.0 µM, stronger effect = higher value. Put shortly:
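Yeast carrying a defined mutation is treated with each compound, and growth is compared with that of vehicle-exposed cells to give inhibition.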

The nature of assay [6]: NCI Yeast Anticancer Drug Screen. Data for the mlh1 rad18 strain (AID 175). Conditions: S. cerevisiae mlh1 rad18 strain growth inhibition; at 50.0 µM; stronger effect = higher value. Summed up: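 Cells of a genetically altered yeast strain, deficient in DNA damage repair, were treated with compound. Their growth was then compared with that of vehicle-treated cultures to give inhibition.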

The structures appear in SMILES notation. This is part of a sample that, as a whole, favours compounds with a hit. Of some 79,000 tested, about 15% had one in any assay. Values without a mark were called inactive. Activity calls are given as the source filed them. No stated cut-off is given here; in the data, active means growth inhibition above about 70%; inactive means the rest.

As to `Cn1c(N)c(N=Cc2ccc(Cl)cc2)c(=O)n(C)c1=O`, the growth inhibition in assay [1] was -9.2%; in assay [2] it was 2.35%; in assay [3] it was -5.5%; in assay [4], -16.5%; in assay [5] it was -7.75%; in assay [6], -7.4%.

For `CC(=O)OCC(=O)O[C@@H]1[C@H]2[C@@H](OC(=O)c3ccccc3)[C@@H](C)C[C@]2(O)[C@H](OC(C)=O)[C@@]2(C)C(OC(C)=O)[C@]1(OC(C)=O)C[C@H]1C(=O)C(C)(C)C[C@@H]12` (stereo partly specified), the growth inhibition in assay [1] was -39.6%; in assay [2], -33%; in assay [3], -36.5%; in assay [4], -28.9%; in assay [5], -41.5%; in assay [6] it was -61%.

As for `CC1CN(C(=O)/C=C/C(=O)OC2CCCCC2)C(C)CN1C(=O)/C=C/C(=O)OC1CCCCC1` (stereo unspecified), the growth inhibition is 0.2% in assay [1]; -3.15% in assay [2]; -7.9% in assay [3]; 1.7% in assay [4]; -4.45% in assay [5]; -27.2% in assay [6].

As to `CC(C)OC(=O)N1C(=O)C2C3CCC(O3)C2C1=O` (stereo unspecified), the growth inhibition is 9.2% in assay [1]; 8.25% in assay [2]; 15.2% in assay [3]; 10.4% in assay [4]; 9.65% in assay [5]; 16.1% in assay [6].

Take `COc1ccc(Nc2cccc(Cl)c2)cc1`: the growth inhibition in assay [1] was 97% (active); in assay [2] it was 98.2% (active); in assay [3], 96.5% (active); in assay [4] it was 95.9% (active); in assay [5] it was 95.6% (active); in assay [6], 97.8% (active).

For `NCCCc1ccc2c(c1)OCO2`, the growth inhibition is 42.2% in assay [1]; 6.45% in assay [2]; 36% in assay [3]; 47.7% in assay [4]; 30.4% in assay [5]; 50.5% in assay [6].

On to `N#C/C(=C\c1c[nH]c2ccccc12)c1ccc([N+](=O)[O-])cc1`, for which the growth inhibition in assay [1] was -13.9%; in assay [2] it was -10%; in assay [3] it was 5.45%; in assay [4], 3.45%; in assay [5], -5.2%; in assay [6], -4.1%.

`Cc1c2oc3c(C)ccc(C(=O)NCCN4CCOCC4)c3nc-2c(C(=O)NCCN2CCOCC2)c(N)c1=O`: the growth inhibition in assay [1] was -8.1%; in assay [2], 29.6%; in assay [3], 37.5%; in assay [4], -26.5%; in assay [5], 38.9%; in assay [6], 15.8%.

Regarding `O=C(CCCCCCCCC(=O)OCCCn1cc(C(=O)NC(=O)OCc2ccccc2)c(=O)[nH]c1=O)OCCCn1cc(C(=O)NC(=O)OCc2ccccc2)c(=O)[nH]c1=O`, the growth inhibition in assay [1] was -28.6%; in assay [2], -41.7%; in assay [3], -25.6%; in assay [4] it was 1.7%; in assay [5], -24.2%; in assay [6] it was -36.8%.

Regarding `COc1ccc(-c2nnc(N)o2)cc1OC`, the growth inhibition in assay [1] is -34%; in assay [2] it was -10.3%; in assay [3], -16.1%; in assay [4], 6.35%; in assay [5] it was -13.9%; in assay [6], -24.9%.

With `CCCCCC(O)c1ccc2c(c1)OCO2` (stereo unspecified), the growth inhibition is 13.8% in assay [1]; 12.9% in assay [2]; 10.4% in assay [3]; 2.2% in assay [4]; -8.85% in assay [5]; 0% in assay [6].

Turning to `S=c1[nH]nc(COc2cccc3cccnc23)n1-c1ccccc1`, the growth inhibition in assay [1] is 12.5%; in assay [2], 2.55%; in assay [3], 2.05%; in assay [4], 25.9%; in assay [5] it was 13.4%; in assay [6] it was 12.4%.

Regarding `c1ccc2cc(C3OCC4(CCC4)CO3)ccc2c1`, the growth inhibition in assay [1] was 11.6%; in assay [2], -1.35%; in assay [3], 3.1%; in assay [4], -26.8%; in assay [5] it was 24.8%; in assay [6], -6.9%.

For the compound `CC(=O)NC(Cc1ccccc1)C(=O)Nc1ccc(C)cc1` (stereo unspecified), the growth inhibition in assay [1] was 14.3%; in assay [2] it was 0.55%; in assay [3] it was 15.8%; in assay [4], 16.6%; in assay [5] it was 11.4%; in assay [6], 14.2%.

For the compound `CCCCCNC(=O)Nc1cccc(Cl)c1C`, the growth inhibition is -1.4% in assay [1]; 6.75% in assay [2]; 3.55% in assay [3]; 11.4% in assay [4]; 16.6% in assay [5]; -20.6% in assay [6].

On to `Cc1oc2nc(N(C)C)nc(NN)c2c1C`, for which the growth inhibition in assay [1] is 10.1%; in assay [2], 5.55%; in assay [3] it was -4.55%; in assay [4], -0.75%; in assay [5] it was 10.2%; in assay [6], -13.8%.

As to `CSc1nc(SC)c2nc(SC)n(-c3ccccc3)c2n1`, the growth inhibition is -2.7% in assay [1]; -16.1% in assay [2]; 7.85% in assay [3]; -10.3% in assay [4]; 3.85% in assay [5]; -2.75% in assay [6].

In the case of `COC(=S)SCSC(=S)OC`, the growth inhibition in assay [1] is -12.2%; in assay [2], -27.3%; in assay [3], -2.5%; in assay [4] it was -14.9%; in assay [5] it was -6.45%; in assay [6], -27.9%.

For the compound `C1CCN(CCC2CCNCC2)C1`, the growth inhibition is 5.5% in assay [1]; -19.4% in assay [2]; -15.1% in assay [3]; 13.5% in assay [4]; -1% in assay [5]; 3.8% in assay [6].

On to `Oc1ccc(Cl)cc1N1CCOCC1`, for which the growth inhibition in assay [1] was 9.55%; in assay [2], 24.1%; in assay [3] it was 13.4%; in assay [4], -15.2%; in assay [5] it was -19.6%; in assay [6], -15%.

Turning to `Cc1ccccc1N=C(N)Nc1ccccc1`, the growth inhibition in assay [1] was 5.5%; in assay [2], -4.85%; in assay [3], -3.9%; in assay [4], -43.3%; in assay [5], -10.6%; in assay [6], -6.7%.
